Consider 40 compounds from ChEMBL document CHEMBL3433997, “St. Jude Leishmania screening dataset” (2016).

SMILES strings stand for the structures.

The target in this assay is Glucose transporter (Leishmania mexicana) (UniProt O61059). Description: ST_JUDE_LEISH: Cytotoxicity at 2uM final concentration against transgenic Leishmania Mexicana promastigotes LmGT2 that are glucose transport deficient and complemented with the L. Mexicana glucose transporter 2. Activity is measured by DNA content using SYBR green in vitro. The assay is classed as functional.
For the compound `COc1cccc(NC(=O)[C@H](C)n2c(=O)[nH]c3ccccc3c2=O)c1`, the inhibition amounted to 7.45%. In the case of `CC(C)(O)CC(C)(C)c1cc(Cl)ccc1O` it was 4.82%; in that of `O=C(NC1CCC1)C1CCN(C(c2ccc(Cl)cc2)c2ccc(Cl)cc2)CC1`, -0.82%. On to `CN1CCCC(CN2CCN(Cc3cccc(-c4ccc(-c5nc6ccccc6[nH]5)cc4)c3)CC2)C1` (stereo not given), for which the inhibition came out at 6.63%. `CCCCCN1CCCN(Cc2cccc(NC(=O)c3ccc4ccccc4c3)c2)CC1`: the inhibition turned out to be 4.95%. On to `O=C(Nc1ccc(Cl)cc1)Nc1ccc(OCC(O)CN2CCCCC2)cc1` (stereo not given), for which the inhibition amounted to 7.64%. In the case of `CCn1c(SCc2ccccc2)nc2c1c(=O)[nH]c(=O)n2C` it was -1.06%; in that of `Cc1nnsc1C(=O)Nc1ccc(-c2cccc(-c3nc4cccc(C)c4[nH]3)c2)cc1`, 5.18%; in that of `CCCCCCC(C)c1cc(O)c2c(c1)OC(C)(C)C=C2c1ccncc1` (stereo not given), 0.58%.

On to `CN(C)CCOc1ccc(/C(=C(/CCCn2ccnc2)c2ccccc2)c2ccc(O)cc2)cc1`, for which the inhibition is 5.69%. Take `Cc1cccc2nc(-c3ccc(-c4ccc(CN5CCCCC5CO)cc4)cc3)[nH]c12` (stereo not given): the inhibition was determined as 19.5%.

With `N#Cc1ccccc1S(=O)(=O)N1CCCC(CNC(=O)[C@H](CC2CCCCC2)NC(=O)c2cc3ccccc3s2)C1` (stereo not given in full), the inhibition stood at 0.55%. Regarding `NC(=O)NC(=O)C=Cc1ccco1`, the inhibition worked out at 1.91%. For `O=c1cc(NCCCNC2CCCc3c2ccc2ccccc32)[nH]c2ccccc12` (stereo not given), the inhibition is 2.74%. As for `C[C@@H](Oc1cc(-n2cnc3cc(SCCN4CCN(C)CC4)ccc32)sc1C(N)=O)c1ccccc1Cl`, the inhibition is 23.6%.

For `CCn1c(-c2nonc2N)nc2cnc(Oc3cccc(NC(=O)c4ccc(OCCN5CCCCC5)cc4)c3)cc21`, the inhibition was determined as 13.7%. In the case of `Cc1cc(OCC2CCN(c3ncc(C(=O)Nc4ccccc4)cc3Cl)CC2)ccc1F` it was 0.4%. With `CC(C)c1ccc(C2CCN(CCCCNC(=O)c3ccc(NC(=O)c4ccc(C(F)(F)F)cc4)cc3)CC2)c(O)c1`, the inhibition turned out to be 1.92%. In the case of `Cn1cncc1C(=O)Nc1cccc(-c2csc(-c3nc4ccccc4[nH]3)c2)c1`, the inhibition is 2.3%. For `CCC(C)c1ccc(NC(=O)Nc2ccnc3ccccc23)cc1` (stereo not given) the value was 2.25%. For `CCN(CC)CCNC(=O)c1ccc(NC(=O)c2cn(-c3ccccc3)nc2-c2cccs2)cc1` the value was 6.19%.

For the compound `CS(=O)(=O)NCCCNCc1ccc(-c2ccc(-c3nc4cc(C(F)(F)F)ccc4[nH]3)s2)cc1`, the inhibition is 1.6%.

For `N#Cc1ccc(-c2ccc(C(=O)NC3CCN(CCN4CCC(c5cn(CCOC6CCCCO6)c6ccccc56)CC4)CC3)cc2)cc1` (stereo not given), the inhibition was 21.2%. In the case of `Cc1ccccc1OCCCN1CCN(CC(c2ccc(F)cc2)N2CCN(C(C)C)CC2)CC1` (stereo not given) it was 14.9%; in that of `Cc1cc(C(=O)Nc2ccc3c(c2)CCN3C2CCN(Cc3ccc4nsnc4c3)C2)no1` (stereo not given), 5.35%; in that of `CN(C(=O)c1ccc(Br)cc1)c1ccccc1[N+](=O)[O-]`, -2.57%.

For `COc1ccc2nccc(C(=O)NC3CCC(CCN4CCc5cc(C#N)ccc5C4)CC3)c2c1` (stereo not given), the inhibition is 6.71%. As to `CN1CCN(c2cc(-c3cccc(C(F)(F)F)c3)nc(-c3ccncc3)n2)CC1`, the inhibition was -2.16%. For `COc1ccc(C2(CNCC(O)c3cccc([N+](=O)[O-])c3)CCCC2)cc1OC` (stereo not given) the value was 3.66%; for `COc1ccc(C2CCN(CCN3CCC(NC(=O)c4cccc(-c5ccncc5)c4)CC3)CC2)c(OC)c1`, 0.47%; for `COc1ccc(CCn2c(=N)c(C(=O)NC3CCCC3)cc3c(=O)n4ccccc4nc32)cc1`, 5.98%. As to `CC(C)C[C@H](NC(=O)c1cc2ccccc2s1)C(=O)N[C@H]1CCN(Cc2ccc(OCCN3CCNCC3)c3ccccc23)C1`, the inhibition was 0.51%. As to `COc1ccc2cc(C(C)NC3CCN(c4cccc(NC(=O)c5ccncc5)c4)CC3)ccc2c1` (stereo not given), the inhibition is -1.47%.

As to `Cc1cc(N[C@@H](Cc2ccccc2)C(=O)NCCOc2ccccc2)nc(NCCc2cccs2)n1`, the inhibition worked out at 6.47%. On to `Cc1cccc(NC(=O)c2ccc(C(=O)NC3CCN(CC4CCCCC4)CC3)cc2)c1`, for which the inhibition was found to be 4.8%. Consider `CCCN(CCC)CCCCC(C)Nc1c2ccc(Cl)cc2nc2ccc(OC)cc12` (stereo not given), for which the inhibition turned out to be 9.34%. For `Cn1cccc1C(=O)C(=O)Nc1ccc(-c2ccc(-c3nc4cc(F)ccc4[nH]3)cc2)cc1` the value was -0.45%; for `Cc1cccc(C)c1C1CCN(C2CCC(NC(=O)/C=C/c3ccccc3)CC2)CC1` (stereo not given), 5.46%. `COc1ccc([N+](=O)[O-])cc1N(Cc1ccccc1-c1ccccc1)S(=O)(=O)c1ccc(C(F)(F)F)cc1`: the inhibition was 2.13%. In the case of `COc1ccc(CCNCCCCCCNCCCc2ccc(Cl)cc2)cc1OC`, the inhibition came to 4.39%.
